Assay results as given in PubChem BioAssay (Tox21).
Inconclusive results are not listed. A call without a number means that no potency is given here. Active and inactive are the calls of the source. Unless noted, calls come from the whole dose curve; as a rule, active = well fitted curve in the direction sought with a large enough effect in the repeat runs; inconclusive = weak or mixed curves; inactive = no such curve, though single readings can be large; an effect the other way counts as inactive or inconclusive.

What was measured:
[1] = target: Thyrotropin receptor (Homo sapiens) (UniProt P16473); assay: qHTS assay to identify small molecule antagonists of the thyroid stimulating hormone receptor (TSHR) signaling pathway (AID 1259385; calls by dose curve; note: nearly all actives have a fitted effect of over 20% in size; note: potency is the fitted concentration of half-maximal effect)
Procedure, shortened: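 TSHR-HEK293 cells (800/well) plated 18 h, then compounds with Ro20-1724 and TSH at 1.5 ng/mL final, 30 min at room temperature. cAMP quantified by HTRF (cAMP-d2/anti-cAMP-cryptate, 1 h); 15 concentrations in triplicate.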

[2] = target: Progesterone receptor (Homo sapiens) (UniProt P06401); assay: qHTS assay to identify small molecule agonists of the progesterone receptor (PR) signaling pathway (AID 1346784; calls by dose curve; note: nearly all actives have a fitted effect of over 30% in size)
Procedure, shortened: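 Seed PR-UAS-bla HEK 293T cells (2% charcoal-stripped FBS), incubate 6 hr at 37C; add compounds in DMSO, 16 hr at 37C; add LiveBLAzer B/G substrate, 2 hr RT; read fluorescence intensity.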

[3] = target: Progesterone receptor (Homo sapiens) (UniProt P06401); assay: qHTS assay to identify small molecule antagonists of the progesterone receptor (PR) signaling pathway (AID 1346795; active = well fitted inhibition curve with a large enough effect in the signal ratio in the repeat runs, not every such curve was filed as active; the % refers to the signal ratio; note: potency is the fitted concentration of half-maximal effect)
Procedure, shortened: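 Screening used a GripTite HEK293T line with PR-responsive UAS-beta-lactamase. Cells were challenged with compound in the presence of 1 nM R5020 final for 16 hr at 37C; B/G FRET substrate, 2 hr room temperature, fluorescence.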

[4] = qHTS assay to identify small molecule antagonists of the TGF-beta/Smad signaling pathway - cell viability counter screen (AID 1346824); note: nearly all actives have a fitted effect of over 50% in size
Procedure, shortened: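 SBE-bla HEK 293T cells, incubated overnight, then compound plus 0.25 ng/mL TGF-beta1 (stock added) for 5 hr at 37 C. Viability was read in the same wells by CellTiter-Glo luminescence after 30 min at room temperature.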

[5] = qHTS assay to identify small molecule agonists of the TGF-beta/Smad signaling pathway - cell viability counter screen (AID 1346829); note: top concentration of the series differs between compounds; nearly all actives have a fitted effect of over 45% in size
Procedure, shortened: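 HEK 293T SBE-bla line, 5 hr compound exposure at 37 C, multiplexed CellTiter-Glo viability read by luminescence.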

[6] = qHTS assay to identify small molecule agonists of the TGF-beta/Smad signaling pathway (AID 1346859; active = well fitted activation curve with a large enough effect in the signal ratio in the repeat runs, not every such curve was filed as active; the % refers to the signal ratio; note: series mostly up to about 77 µM)
Procedure, shortened: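 Beta-lactamase reporter activity downstream of Smad binding elements was measured in stably transfected HEK 293T cells; compounds were incubated for 5 hr, substrate for 2 hr at room temperature.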

[7] = target: Thyrotropin-releasing hormone receptor (Homo sapiens) (UniProt P34981); assay: qHTS assay to identify small molecule antagonists of the thyrotropin-releasing hormone receptor (TRHR) signaling pathway (AID 1346877; active = well fitted inhibition curve with a large enough effect in the repeat runs, not every such curve was filed as active; note: series mostly up to about 51 µM)
Procedure, shortened: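 Intracellular calcium fluorescence, read kinetically every second over 3 min, reports TRH-evoked signalling in HEK293 cells carrying TRHR. Test compounds were added 5 min ahead of a 1 nM TRH challenge.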

[8] = qHTS assay to identify small molecule antagonists of the progesterone receptor (PR) signaling pathway - cell viability counter screen (AID 1346798); note: series mostly up to about 92 µM; nearly all actives have a fitted effect of over 50% in size
Procedure, shortened: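 Measures cytotoxicity in parallel with the PR antagonist reporter read: HEK293T PR-UAS-bla cells get compound and R5020 for 16 hr, and remaining viable cells are quantified by CellTiter-Glo luminescence.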

[9] = qHTS assay to identify small molecule agonists of the progesterone receptor (PR) signaling pathway - cell viability counter screen (AID 1346799; calls by dose curve; note: nearly all actives have a fitted effect of over 45% in size)
Procedure, shortened: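 Using the same plates as the PR reporter screen, HEK293T PR-UAS-bla cells received compounds for 16 hr at 37C and were then lysed with CellTiter-Glo; luminescence was read 30 min later at room temperature.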

[10] = qHTS assay to identify small molecule agonists of the estrogen receptor alpha (ER-alpha) signaling pathway in the presence of an antagonist - cell viability counter screen (AID 1259386);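 note: series mostly up to about 92 µM; cells exposed to compounds for 22 h at 37 °C before the viability read; nearly all actives have a fitted effect of over 30% in size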
Procedure, shortened: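 VM7Luc4E2, stripped-serum pre-culture 5 d; 24hr plating; +ICI-182,780 10.0nM final; cpds 15 conc, 22hr, 37C/5% CO2; CellTiter-Fluor added at 21hr, fluorescence 1hr later.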

Sequence of Thyrotropin receptor (Homo sapiens) (P16473 whole entry, looked up): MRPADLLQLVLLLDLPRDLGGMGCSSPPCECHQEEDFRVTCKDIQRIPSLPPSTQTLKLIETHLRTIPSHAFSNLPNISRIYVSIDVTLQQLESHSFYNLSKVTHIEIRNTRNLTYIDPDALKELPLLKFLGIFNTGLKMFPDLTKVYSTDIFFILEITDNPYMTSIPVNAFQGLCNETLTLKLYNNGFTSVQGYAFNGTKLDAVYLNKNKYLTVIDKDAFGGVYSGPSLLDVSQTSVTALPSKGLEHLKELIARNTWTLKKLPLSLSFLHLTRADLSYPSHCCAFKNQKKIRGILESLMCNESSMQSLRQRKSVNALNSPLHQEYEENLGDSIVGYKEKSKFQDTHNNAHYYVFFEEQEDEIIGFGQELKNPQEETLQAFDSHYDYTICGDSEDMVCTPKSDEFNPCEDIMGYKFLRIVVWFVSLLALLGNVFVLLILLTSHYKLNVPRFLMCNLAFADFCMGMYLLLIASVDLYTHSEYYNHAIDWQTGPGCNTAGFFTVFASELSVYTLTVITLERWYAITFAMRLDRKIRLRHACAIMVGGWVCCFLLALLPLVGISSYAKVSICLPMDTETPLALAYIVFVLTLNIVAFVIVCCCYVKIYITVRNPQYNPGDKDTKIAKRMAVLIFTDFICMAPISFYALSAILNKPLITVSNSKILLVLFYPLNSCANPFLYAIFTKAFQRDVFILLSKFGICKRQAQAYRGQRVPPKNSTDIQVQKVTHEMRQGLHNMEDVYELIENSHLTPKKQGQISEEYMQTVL
Sequence of Thyrotropin-releasing hormone receptor (Homo sapiens) (P34981 whole entry, looked up): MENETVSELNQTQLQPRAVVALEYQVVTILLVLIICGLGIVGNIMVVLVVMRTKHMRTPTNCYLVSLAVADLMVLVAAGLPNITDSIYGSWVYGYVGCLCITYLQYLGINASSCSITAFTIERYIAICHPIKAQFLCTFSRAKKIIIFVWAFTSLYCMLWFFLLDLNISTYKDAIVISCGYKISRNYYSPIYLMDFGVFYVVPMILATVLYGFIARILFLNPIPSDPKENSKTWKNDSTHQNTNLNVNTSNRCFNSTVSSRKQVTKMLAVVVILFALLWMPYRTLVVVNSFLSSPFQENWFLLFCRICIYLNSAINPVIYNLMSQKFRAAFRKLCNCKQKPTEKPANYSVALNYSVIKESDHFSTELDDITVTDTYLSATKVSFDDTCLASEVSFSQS
Sequence of Progesterone receptor (Homo sapiens) (P06401 whole entry, looked up): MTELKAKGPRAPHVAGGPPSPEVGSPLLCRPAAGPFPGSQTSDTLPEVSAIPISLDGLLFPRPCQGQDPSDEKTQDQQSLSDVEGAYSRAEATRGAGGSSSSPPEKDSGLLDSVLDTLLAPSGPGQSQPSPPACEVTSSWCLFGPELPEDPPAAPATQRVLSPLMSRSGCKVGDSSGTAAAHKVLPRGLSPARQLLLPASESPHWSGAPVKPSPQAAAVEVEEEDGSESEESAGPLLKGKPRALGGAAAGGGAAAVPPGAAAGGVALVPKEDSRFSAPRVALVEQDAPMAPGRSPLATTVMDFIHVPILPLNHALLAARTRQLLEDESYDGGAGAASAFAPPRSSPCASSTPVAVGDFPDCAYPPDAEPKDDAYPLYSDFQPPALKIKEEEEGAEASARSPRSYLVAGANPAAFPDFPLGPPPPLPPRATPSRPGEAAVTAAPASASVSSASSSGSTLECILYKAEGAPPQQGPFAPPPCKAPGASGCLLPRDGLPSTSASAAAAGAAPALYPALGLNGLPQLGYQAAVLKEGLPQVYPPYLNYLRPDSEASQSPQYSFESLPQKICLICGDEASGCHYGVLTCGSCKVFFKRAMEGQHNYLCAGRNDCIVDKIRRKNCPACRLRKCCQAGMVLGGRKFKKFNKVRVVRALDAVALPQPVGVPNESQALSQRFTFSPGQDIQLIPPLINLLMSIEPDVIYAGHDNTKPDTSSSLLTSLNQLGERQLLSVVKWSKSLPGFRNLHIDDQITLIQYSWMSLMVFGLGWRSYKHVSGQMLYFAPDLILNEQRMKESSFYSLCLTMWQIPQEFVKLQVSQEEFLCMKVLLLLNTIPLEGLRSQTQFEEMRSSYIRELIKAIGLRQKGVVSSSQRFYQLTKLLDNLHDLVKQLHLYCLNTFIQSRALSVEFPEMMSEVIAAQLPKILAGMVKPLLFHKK

| Structure (SMILES) | Potency [1] | Potency [2] | Potency [3] | outcome [4] | outcome [5] | outcome [6] | outcome [7] | Potency [8] | Potency [9] | Potency [10] |
| --- | --- | --- | --- | --- | --- | --- | --- | --- | --- | --- |
| Cc1ccc(S(=O)(=O)NC2CCCCC2)cc1 | inactive | inactive | 27.1 µM (active) | inactive | inactive | inactive | inactive | – | – | – |
| O=C(CCCCCCCCC#CI)Oc1ccccc1 | inactive | inactive | inactive | inactive | inactive | – | inactive | inactive | inactive | – |
| C=CC(C)(C)CC(=O)OC | inactive | – | – | inactive | inactive | inactive | inactive | inactive | – | inactive |
| O=C(O)c1cccnc1C(=O)O | inactive | inactive | inactive | inactive | inactive | inactive | – | inactive | inactive | – |
| O=S(=O)(c1ccccc1)c1ccc(Cl)cc1 | inactive | inactive | 24.3 µM (active) | inactive | inactive | inactive | inactive | inactive | – | – |
| CC1(C)C2=CCCC(C)(C)[C@]23CC[C@H]1C3 | inactive | – | inactive | inactive | inactive | inactive | inactive | – | – | inactive |
| CCCC1C(CC)=CC(CC)=CN1c1ccccc1 (stereo unspecified) | inactive | inactive | 27.3 µM (active) | inactive | inactive | inactive | – | – | – | – |
| NC(=O)N(O)[C@@H]1COc2cc(OCc3ccccc3)ccc21 | inactive | – | 13.7 µM (active) | inactive | inactive | inactive | – | – | – | inactive |
| C=CC(=C)CCCC(C)(C)OC(C)=O | inactive | inactive | inactive | inactive | inactive | inactive | inactive | inactive | inactive | – |
| CCC(=O)Oc1ccc(/C(CC)=C(\CC)c2ccc(OC(=O)CC)cc2)cc1 | inactive | – | 12.2 µM (active) | inactive | inactive | inactive | inactive | – | – | inactive |
| CC[C@H](NC(=O)c1cc(F)ccc1NS(=O)(=O)c1cccc2cccnc12)c1ccccc1 | inactive | – | – | inactive | inactive | inactive | inactive | – | inactive | inactive |
| Cc1ccccc1N1C(=O)c2cc(S(N)(=O)=O)c(Cl)cc2NC1C (stereo unspecified) | inactive | inactive | inactive | inactive | inactive | inactive | – | inactive | inactive | – |
| C=CCNc1nc(NCC=C)nc(N2CCN(C(c3ccc(F)cc3)c3ccc(F)cc3)CC2)n1 | 9.44 µM (active) | inactive | 2.98 µM (active) | inactive | inactive | inactive | inactive | – | – | – |
| CCCCC(CC)CNCC(CC)CCCC (stereo unspecified) | inactive | inactive | inactive | inactive | inactive | inactive | inactive | inactive | inactive | – |
| CC(=O)Nc1ccc(N)cc1 | inactive | inactive | inactive | inactive | inactive | inactive | – | inactive | inactive | – |
| CCCCCCCCCOC(C)=O | inactive | inactive | inactive | inactive | inactive | inactive | – | inactive | inactive | – |
| c1cnc2c(n1)CCCC2 | inactive | inactive | inactive | inactive | inactive | inactive | inactive | inactive | inactive | – |
| C/C(=N/NC(=O)c1ccncc1)C(=O)O | inactive | inactive | inactive | inactive | inactive | inactive | – | inactive | inactive | – |
| COCC(O)CO (stereo unspecified) | inactive | inactive | inactive | inactive | inactive | inactive | inactive | inactive | inactive | – |
